{"source": "ChEMBL document CHEMBL1201862", "about": "“PubChem BioAssay data set” (2004)", "note": "Among all 400,000 compounds or so, about 2,100 (0.53%) were called active. Not shown: some 14% with an inconclusive outcome. The rule behind the calls is not given here. This excerpt belongs to a sample that is enriched for actives.", "data": [{"molecular_target": "Ataxin-2 (Homo sapiens) (UniProt Q99700)", "sequence (Q99700 whole entry)": "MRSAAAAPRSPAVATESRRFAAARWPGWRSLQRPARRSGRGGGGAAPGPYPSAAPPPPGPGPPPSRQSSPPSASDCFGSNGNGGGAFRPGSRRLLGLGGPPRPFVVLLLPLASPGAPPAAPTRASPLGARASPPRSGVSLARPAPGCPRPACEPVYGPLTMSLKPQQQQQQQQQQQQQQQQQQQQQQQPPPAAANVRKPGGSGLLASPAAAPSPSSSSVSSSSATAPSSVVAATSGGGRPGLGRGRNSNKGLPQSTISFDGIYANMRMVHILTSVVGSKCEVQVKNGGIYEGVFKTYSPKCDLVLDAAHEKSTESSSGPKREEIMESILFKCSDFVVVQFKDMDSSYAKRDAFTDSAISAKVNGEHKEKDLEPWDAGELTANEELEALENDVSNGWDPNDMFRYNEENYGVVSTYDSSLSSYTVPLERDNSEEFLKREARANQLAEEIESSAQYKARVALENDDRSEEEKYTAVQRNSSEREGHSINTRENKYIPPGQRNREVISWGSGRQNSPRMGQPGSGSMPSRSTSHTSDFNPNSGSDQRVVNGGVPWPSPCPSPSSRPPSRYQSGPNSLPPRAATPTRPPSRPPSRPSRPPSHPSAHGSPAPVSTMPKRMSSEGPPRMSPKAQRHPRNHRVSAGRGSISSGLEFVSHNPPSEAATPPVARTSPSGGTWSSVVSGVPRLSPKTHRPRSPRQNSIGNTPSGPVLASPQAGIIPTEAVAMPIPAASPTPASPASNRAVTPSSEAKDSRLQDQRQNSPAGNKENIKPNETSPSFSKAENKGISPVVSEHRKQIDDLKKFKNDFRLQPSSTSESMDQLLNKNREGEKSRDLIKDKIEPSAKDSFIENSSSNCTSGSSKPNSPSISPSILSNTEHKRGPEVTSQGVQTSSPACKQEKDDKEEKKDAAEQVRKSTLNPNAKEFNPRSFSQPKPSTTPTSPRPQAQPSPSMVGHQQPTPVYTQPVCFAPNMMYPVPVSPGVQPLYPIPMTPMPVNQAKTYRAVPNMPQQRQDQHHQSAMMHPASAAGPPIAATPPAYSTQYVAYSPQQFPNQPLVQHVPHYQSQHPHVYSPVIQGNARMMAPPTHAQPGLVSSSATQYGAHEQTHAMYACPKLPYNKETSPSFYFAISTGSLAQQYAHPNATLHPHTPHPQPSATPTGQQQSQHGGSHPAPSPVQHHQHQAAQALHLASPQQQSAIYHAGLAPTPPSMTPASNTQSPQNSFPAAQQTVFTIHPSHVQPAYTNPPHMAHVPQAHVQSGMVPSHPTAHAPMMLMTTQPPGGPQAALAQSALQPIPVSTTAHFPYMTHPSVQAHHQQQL", "test": "qHTS for Inhibitors of ATXN expression.", "type": "functional", "values": [{"smiles": "COc1cccc2sc3cc(NCCCN4CCOCC4)ccc3c(=O)c12", "Potency": "inactive"}, {"smiles": "C=CCN1C(=O)/C(=C/N(C)C)S/C1=N\\S(=O)(=O)c1cccs1", "Potency": "inactive"}, {"smiles": "CN(C)S(=O)(=O)c1ccc2oc(SCC(=O)c3c(N)n(C4CC4)c(=O)[nH]c3=O)nc2c1", "Potency": "inactive"}, {"smiles": "CN(C)CCN/C=C1/C(=O)N(Cc2ccccc2)C(=O)c2ccccc21", "Potency": "inactive"}, {"smiles": "Cc1ccc(OCCCCCCN2CCNCC2)cc1", "Potency": "inactive"}, {"smiles": "Fc1cccc(Cc2c(-c3ccco3)nc3ccc(Cl)cn23)c1", "Potency": "39.8 µM (active)"}, {"smiles": "NC(Cc1ccc(F)cc1)c1csc(Nc2nncc3ccccc23)n1", "note": "(stereo not drawn)", "Potency": "39.8 µM (active)"}, {"smiles": "Cc1ccc2nc3c(cc(C(=O)NC4CCCC4)c(=N)n3C(C)C)c(=O)n2c1", "Potency": "inactive"}, {"smiles": "CCOc1cccc2cc(-c3csc(NC(=O)CCC(=O)NCCN4CCCCC4C)n3)c(=O)oc12", "note": "(stereo not drawn)", "Potency": "inactive"}, {"smiles": "O=C(NCc1ccccc1Cl)C1CCCO1", "note": "(stereo not drawn)", "Potency": "inactive"}, {"smiles": "COC(=O)Cc1csc(N/C=C2/C(=O)N(c3cccc(C(F)(F)F)c3)C(=O)c3ccccc32)n1", "Potency": "inactive"}, {"smiles": "Cc1ccc2[nH]c(-c3ccc(SCC(=O)Nc4nnc(C)s4)nc3)nc2c1", "Potency": "23.8 µM (active)"}, {"smiles": "COc1ccc(/C=C/C(=O)NCC(=O)N/N=C/c2cccnc2)cc1", "Potency": "inactive"}, {"smiles": "O=C1c2cccc3cccc(c23)C(=O)C1(O)O", "Potency": "15 µM (active)"}, {"smiles": "COC(=O)Cc1c(C)c2ccc3c(c2oc1=O)CN(Cc1ccccc1OC)CO3", "Potency": "inactive"}, {"smiles": "Cn1c2nc(=O)n(-c3ccccc3)c(=O)c-2nc2c1CCCC2", "Potency": "inactive"}, {"smiles": "COc1ccc(C2CC(c3ccccc3)=NN2C(=O)c2ccc(Cl)c([N+](=O)[O-])c2)cc1", "note": "(stereo not drawn)", "Potency": "31.6 µM (active)"}, {"smiles": "Cc1nn(-c2ccccc2)c(C)c1C(=O)Oc1ccccc1", "Potency": "inactive"}, {"smiles": "CC(CCc1ccccc1)NCC(O)c1cccc([N+](=O)[O-])c1", "note": "(stereo not drawn)", "Potency": "inactive"}, {"smiles": "Cc1cccn2c(=O)c3cc(C(=O)NC4CCCC4)c(=N)n(CC4CCCO4)c3nc12", "note": "(stereo not drawn)", "Potency": "inactive"}, {"smiles": "N#Cc1ccc(C(=O)CSc2nnc(-c3ccc(C(F)(F)F)cn3)s2)cc1", "Potency": "inactive"}, {"smiles": "O=C(CSc1nc(-c2ccccc2)[nH]c1-c1ccccc1)Nc1ccc2c(c1)OCCO2", "Potency": "39.8 µM (active)"}, {"smiles": "CCC1CCCCN1C(=O)c1ccc(OC2CCN(C(=O)COC)CC2)cc1", "note": "(stereo not drawn)", "Potency": "inactive"}, {"smiles": "CC(=O)c1ccc(N2CCN(C(=O)c3ccc(Cn4c(=S)[nH]c5ccc(N6CCOCC6)cc5c4=O)cc3)CC2)cc1", "Potency": "inactive"}, {"smiles": "CCN(CCn1cccn1)C(=O)CC1C(=O)NCCN1Cc1ccc(F)cc1", "note": "(stereo not drawn)", "Potency": "inactive"}, {"smiles": "O=C(c1cccn2c(=O)c3cc(Cl)ccc3nc12)N1CCOCC1", "Potency": "inactive"}, {"smiles": "COc1cccc(/C=C/c2nc(C#N)c(NCC(C)C)o2)c1", "Potency": "inactive"}, {"smiles": "O=C(C#Cc1ccccc1)c1cccc([N+](=O)[O-])c1", "Potency": "17.8 µM (active)"}, {"smiles": "Brc1cc(-c2ccccc2)nc(-c2ccccc2)n1", "Potency": "39.8 µM (active)"}, {"smiles": "Cc1cccc(C(=O)N[C@H](C(=O)Nc2ccc(S(=O)(=O)NC3=NCCCCC3)cc2)C(C)C)c1", "Potency": "inactive"}, {"smiles": "O=C(OCc1ccccc1)N1CCc2ccccc21", "Potency": "inactive"}, {"smiles": "Cc1cnc(C(=O)OCC(=O)Nc2cccc3ccccc23)cn1", "Potency": "inactive"}, {"smiles": "CN(C)CC(O)c1ccc(C=Cc2ccc(Cl)cc2)cc1", "note": "(stereo not drawn)", "Potency": "31.6 µM (active)"}, {"smiles": "CCN(CC)c1ccc2cc(-c3nc4ccccc4n3C)c(=O)oc2c1", "Potency": "inactive"}, {"smiles": "COc1ccc(/C=N/N2C(C)CCCC2C)cc1OC", "note": "(stereo not drawn)", "Potency": "inactive"}, {"smiles": "COCCCNC(=O)c1ccc2c3c(onc13)-c1ccccc1C2=O", "Potency": "29.9 µM (active)"}, {"smiles": "N=c1n(CCO)c2ccccc2n1CCOc1ccc(Cl)cc1Cl", "Potency": "25.1 µM (active)"}, {"smiles": "COc1ccc(C(=O)NCCNc2nc3c(C)cccc3cc2C#N)cc1OC", "Potency": "inactive"}, {"smiles": "C=CCN=C(S)Nc1ccc(C)c(S(=O)(=O)N2CCCCC2)c1", "Potency": "inactive"}, {"smiles": "O=C(O)c1cccc(N2C(=O)c3cc4cccc(Br)c4cc3C2=O)c1", "Potency": "inactive"}, {"smiles": "Cc1ccc(NC2=C(Cl)C(=O)c3ccccc3C2=O)cc1", "Potency": "28.2 µM (active)"}, {"smiles": "NNC(=O)C1CC1(c1ccccc1)c1ccccc1", "note": "(stereo not drawn)", "Potency": "inactive"}, {"smiles": "CCCCn1nc(NC(=O)c2cccs2)c2cc3cc(OC)ccc3nc21", "Potency": "inactive"}, {"smiles": "CN(C(=O)CSc1nnc(-c2cccs2)n1N)c1ccccc1", "Potency": "inactive"}, {"smiles": "CCN(CC)c1cc(C)c2cc(NC(=O)c3ccc(Br)o3)ccc2n1", "Potency": "35.5 µM (active)"}, {"smiles": "CSc1ncc(C(=O)Nc2ccccc2Cl)c(C)n1", "Potency": "inactive"}, {"smiles": "Cn1c2ccccc2c2cc(C(=O)NNC(=O)CCl)sc21", "Potency": "15 µM (active)"}, {"smiles": "Cc1cc(O)c(CN(C)C)c2c1C(=O)/C(=C/c1ccco1)O2", "Potency": "inactive"}, {"smiles": "CCCCC(NC(=O)Cc1c(C)c2cc3c4c(oc3cc2oc1=O)CCCC4)C(=O)O", "note": "(stereo not drawn)", "Potency": "inactive"}, {"smiles": "COc1ccc(/C=c2\\s/c(=C(/C#N)C(=O)NCc3ccco3)n(-c3ccccc3)c2=O)cc1", "Potency": "inactive"}, {"smiles": "CN(NC(=O)COc1ccccc1)C1=NS(=O)(=O)c2ccccc21", "Potency": "inactive"}, {"smiles": "Cc1cc(C)cc(OCC(O)CN2CCC(CN3C(=O)c4cccc5cccc(c45)C3=O)CC2)c1", "note": "(stereo not drawn)", "Potency": "28.2 µM (active)"}, {"smiles": "Cc1ccc2c(c1)[nH]c1c(N3CCN(Cc4ccccc4)CC3)ncnc12", "Potency": "11.2 µM (active)"}, {"smiles": "COc1ccccc1-c1sc2ccccc2c1C#Cc1ccc(N(C)C)cc1", "Potency": "inactive"}, {"smiles": "COC(=O)c1ccc(-c2sc3nc(N4CCOCC4)c4c(c3c2N)CCCC4)o1", "Potency": "inactive"}, {"smiles": "O=C(NCCc1ccccc1)C(=O)NCC1OCCN1S(=O)(=O)c1ccc(Br)cc1", "note": "(stereo not drawn)", "Potency": "inactive"}, {"smiles": "CCOC(=O)C1CCCN(CC(=O)Nc2nc(-c3ccccc3)cs2)C1", "note": "(stereo not drawn)", "Potency": "inactive"}, {"smiles": "Cc1cc(O)nc(SCC(=O)Nc2ccnc3ccccc23)n1", "Potency": "inactive"}, {"smiles": "CCOC(=O)C1CCN(C(=O)Cn2c(=O)c3cccn3c3cccnc32)CC1", "Potency": "inactive"}, {"smiles": "O=[N+]([O-])c1cc2c(cc1/C=N/n1cnnc1)OCO2", "Potency": "inactive"}, {"smiles": "O=[N+]([O-])c1ccc(Cc2ccccn2)c([N+](=O)[O-])c1", "Potency": "inactive"}, {"smiles": "CCOC(=O)c1cc2c(=O)n3cccc(C)c3nc2n(CCOC)/c1=N\\C(C)=O", "Potency": "inactive"}, {"smiles": "O=C1c2cccc3c([N+](=O)[O-])ccc(c23)C(=O)N1CC1CCCO1", "note": "(stereo not drawn)", "Potency": "inactive"}]}]}
